# Source: PubChem BioAssay (Tox21)
# Values without a mark were called inactive. Results filed as inconclusive are left out. A call without a number means that no potency is given here. The source made the active and inactive calls. Unless noted, calls come from the whole dose curve; as a rule, active = well fitted curve in the direction sought with a large enough effect in the repeat runs; inconclusive = weak or mixed curves; inactive = no such curve, though single readings can be large; an effect the other way counts as inactive or inconclusive.
# How the values were obtained:
# [1] = qHTS assay to identify small molecule antagonists of the constitutive androstane receptor (CAR) signaling pathway - cell viability counter screen (AID 1224837); note: nearly all actives have a fitted effect of over 45% in size; note: potency is the fitted concentration of half-maximal effect; for activity change, negative = cytotoxicity: series mostly up to about 92 µM
# Outline: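 To flag cytotoxic false antagonists, HepG2 hCAR/CYP2B6-2.2kb cells were treated 23 hr with 15-concentration compound series and 50 nM CITCO at 37 C/5% CO2; CellTiter-Fluor fluorescence was the measured end point.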
# [2] = molecular target: Nuclear receptor subfamily 1 group I member 3 (Homo sapiens) (UniProt Q14994); experiment: qHTS assay to identify small molecule antagonists of the constitutive androstane receptor (CAR) signaling pathway (AID 1224838);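 note: HepG2 cells stably expressing hCAR with CYP2B6 luciferase reporter stimulated by CITCO; nearly all actives have a fitted effect of over 40% in size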; note: potency is the fitted concentration of half-maximal effect
# Outline: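 Human hepatoma HepG2 cells expressing hCAR and a CYP2B6 promoter (2.2 kb) luciferase construct; compound titration (15 points) with 50 nM CITCO final, 24 h at 37 C/5% CO2; luminescence via ONE-Glo after 30 min at room temperature.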
# [3] = molecular target: Nuclear receptor subfamily 1 group I member 3 (Homo sapiens) (UniProt Q14994); experiment: qHTS assay to identify small molecule agonists of the constitutive androstane receptor (CAR) signaling pathway (AID 1224839); note: nearly all actives have a fitted effect of over 15% in size; note: potency is the fitted concentration of half-maximal effect;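 for activation: HepG2 cells stably carrying human CAR and a CYP2B6 luciferase reporter; series mostly up to about 92 µM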
# Outline: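 Using human hepatoma HepG2 cells engineered with hCAR and a CYP2B6-2.2kb reporter, 15-concentration compound series were incubated 24 h alongside PK11195 at 0.75 uM final, with luminescence quantified afterwards.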
# [4] = qHTS assay to identify small molecule antagonists of the estrogen related receptor signaling pathway with the pleiotropic PPARgamma coactivator (PGC) from Tox21 10K library - cell viability counter screen (AID 1224840; active = well fitted cell-killing curve with a large enough effect in the repeat runs, not every such curve was filed as active; note: nearly all actives have a fitted effect of over 40% in size; note: potency is the fitted concentration of half-maximal effect)
# Outline: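 Seeded PGC/ERR cells (2,000/well, 6 h, 37 C/5% CO2) get compound by pin tool; 17.5 h incubation at 37 C; CellTiter-Fluor added, 30 min, fluorescence measured.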
# [5] = molecular target: Thyrotropin receptor (Homo sapiens) (UniProt P16473); experiment: qHTS assay to identify small molecule agonists of the thyroid stimulating hormone receptor (TSHR) signaling pathway (AID 1224843; calls by dose curve; note: nearly all actives have a fitted effect of over 45% in size)
# Outline: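 Agonist activity read as cAMP rise via d2/cryptate HTRF competition, 1 h room-temperature detection, in HEK293 cells expressing TSHR. Fifteen-point titrations, each run in triplicate, with a 30 min room-temperature incubation beforehand.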
# [6] = qHTS assay to identify small molecule agonists of H2AX (AID 1224845; active = well fitted activation curve with a large enough effect in the signal ratio in the repeat runs, not every such curve was filed as active; the % refers to the signal ratio; note: potency is the fitted concentration of half-maximal effect)
# Outline: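 Phospho-H2AX Ser139 measured by HTRF (ex 320 nm; em 665 and 620 nm) after 24 hr antibody incubation. Compounds, 15 concentrations, 0.76% DMSO, were applied to CHO-K1 cells for 3hr at 37C before lysis.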
# [7] = qHTS assay to identify small molecule agonists of the hypoxia (HIF-1) signaling pathway (AID 1224846; active = well fitted activation curve with a large enough effect in the signal ratio in the repeat runs, not every such curve was filed as active; the % refers to the signal ratio)
# Outline: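 Reporter induction in HRE-bla ME-180 cells is taken as agonism: cells sit 5 hrs after plating, receive compounds or DMSO only, incubate 17 hrs at 37C under 5% CO2, and are loaded with CCF4-AM for beta-lactamase FRET measurement.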
# [8] = qHTS assay to identify small molecule agonists of H2AX - cell viability counter screen (AID 1224847; calls by dose curve; note: nearly all actives have a fitted effect of over 30% in size; note: potency is the fitted concentration of half-maximal effect;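 for activity change, negative = cytotoxicity: wild-type CHO-K1 cells; top concentration of the series differs between compounds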)
# Outline: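 After overnight plating of 1000 CHO-K1 cells per well, a 15-concentration compound series was applied for 3 hr at 37C. Luminescence from CellTiter-Glo, read following 30 min at room temperature, reflected cell viability.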
# [9] = qHTS RealTime-Glo MT Cell Viability Assay in HepG2 cells - 24 hour (AID 1224867); note: nearly all actives have a fitted effect of over 50% in size; note: potency is the fitted concentration of half-maximal effect
# Outline: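 HepG2 cells were seeded at 600 cells/well together with NanoLuc luciferase and a cell-permeant prosubstrate, preincubated 5 h at 37 C/5% CO2, then pin-dosed with compounds in DMSO. Nonlytic luminescence from viable cells was read at each time point.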
# [10] = A CellTox Green Cytotoxicity Assay to monitor cytotoxicity in HEK293 cells - 0 hour (AID 1224869); note: nearly all actives have a fitted effect of over 50% in size
# Outline: (§1)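 Tox21 screen in HEK293: membrane-impermeant cyanine dye fluoresces on binding dead-cell DNA; compound pinned 5 h post-seeding, plates held at 37 C, signal read repeatedly through 40 h.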
# [11] = A CellTox Green Cytotoxicity Assay to monitor cytotoxicity in HEK293 cells - 40 hour (AID 1224871); note: nearly all actives have a fitted effect of over 45% in size; note: potency is the fitted concentration of half-maximal effect
# Outline: as §1
# [12] = qHTS RealTime-Glo MT Cell Viability Assay in HepG2 cells - 8 hour (AID 1224873); note: nearly all actives have a fitted effect of over 55% in size; note: potency is the fitted concentration of half-maximal effect
# Outline: (§2)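 Real-time viability: cells seeded at 600 per well together with NanoLuc and cell-permeant prosubstrate, compounds added after 5 h incubation. Luminescence tracked at 0, 8, 16, 24, 32 and 40 h of exposure.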
# [13] = qHTS assay to identify small molecule agonists of the hypoxia (HIF-1) signaling pathway - cell viability counter screen (AID 1224844; calls by dose curve; note: nearly all actives have a fitted effect of over 50% in size; note: potency is the fitted concentration of half-maximal effect)
# Outline: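 HRE-bla ME-180; 0.5% dFBS; cpd 17 h, 37C, 5% CO2; CellTiter-Glo lum., 30 min RT, post-FRET read, same wells.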
# [14] = qHTS RealTime-Glo MT Cell Viability Assay in HEK293 cells - 32 hour (AID 1224868); note: nearly all actives have a fitted effect of over 50% in size; note: potency is the fitted concentration of half-maximal effect; for activity change, negative = cytotoxic: top concentration of the series differs between compounds
# Outline: (§3)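 HEK293 cells were seeded at 600 cells/well together with NanoLuc luciferase and cell-permeant prosubstrate, preincubated 5 h at 37 C/5% CO2, then given compound in DMSO by pintool. Luminescence from viable-cell prosubstrate reduction was read repeatedly over 40 h.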
# [15] = qHTS RealTime-Glo MT Cell Viability Assay in HepG2 cells - 40 hour (AID 1224870); note: nearly all actives have a fitted effect of over 50% in size; note: potency is the fitted concentration of half-maximal effect
# Outline: as §2
# [16] = qHTS RealTime-Glo MT Cell Viability Assay in HEK293 cells - 16 hour (AID 1224872); note: nearly all actives have a fitted effect of over 50% in size; note: potency is the fitted concentration of half-maximal effect; for activity change, negative = cytotoxicity: top concentration of the series differs between compounds
# Outline: as §3
# Sequence of Nuclear receptor subfamily 1 group I member 3 (Homo sapiens) (Q14994 whole entry, looked up): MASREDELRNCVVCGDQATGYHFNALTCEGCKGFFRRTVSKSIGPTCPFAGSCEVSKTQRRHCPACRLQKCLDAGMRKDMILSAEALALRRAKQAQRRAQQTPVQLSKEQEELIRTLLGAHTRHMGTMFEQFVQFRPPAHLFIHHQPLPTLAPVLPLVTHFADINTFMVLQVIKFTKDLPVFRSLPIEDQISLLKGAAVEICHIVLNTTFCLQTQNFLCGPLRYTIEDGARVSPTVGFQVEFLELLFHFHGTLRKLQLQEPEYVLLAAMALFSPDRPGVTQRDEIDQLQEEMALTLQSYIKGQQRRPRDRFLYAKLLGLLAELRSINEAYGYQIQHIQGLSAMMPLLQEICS
# Sequence of Thyrotropin receptor (Homo sapiens) (P16473 whole entry, looked up): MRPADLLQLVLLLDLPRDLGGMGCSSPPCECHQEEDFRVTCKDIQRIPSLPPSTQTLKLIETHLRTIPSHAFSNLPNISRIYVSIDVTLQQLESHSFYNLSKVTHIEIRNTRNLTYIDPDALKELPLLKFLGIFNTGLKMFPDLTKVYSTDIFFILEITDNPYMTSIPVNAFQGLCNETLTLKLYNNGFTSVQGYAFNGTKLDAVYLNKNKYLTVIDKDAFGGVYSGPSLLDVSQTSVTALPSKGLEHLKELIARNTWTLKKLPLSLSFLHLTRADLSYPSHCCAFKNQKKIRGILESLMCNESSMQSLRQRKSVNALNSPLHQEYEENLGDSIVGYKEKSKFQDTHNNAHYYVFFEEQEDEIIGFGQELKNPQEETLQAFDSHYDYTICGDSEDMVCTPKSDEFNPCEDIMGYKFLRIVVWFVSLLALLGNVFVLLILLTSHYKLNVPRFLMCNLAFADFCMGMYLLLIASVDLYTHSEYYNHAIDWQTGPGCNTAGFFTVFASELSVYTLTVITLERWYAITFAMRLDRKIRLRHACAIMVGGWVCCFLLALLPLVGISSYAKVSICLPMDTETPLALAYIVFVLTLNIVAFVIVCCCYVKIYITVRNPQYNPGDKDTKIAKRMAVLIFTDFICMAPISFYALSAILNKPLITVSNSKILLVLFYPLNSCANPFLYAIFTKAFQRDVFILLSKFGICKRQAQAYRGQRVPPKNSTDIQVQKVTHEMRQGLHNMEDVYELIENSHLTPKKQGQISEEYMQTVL
smiles,measurement,setting,value
OCCN1CN(CCO)CN(CCO)C1,Potency,[1],inactive
same,Potency,[2],inactive
same,Potency,[3],inactive
same,Potency,[4],inactive
same,Potency,[5],inactive
same,Potency,[6],inactive
same,outcome,[7],inactive
same,Potency,[8],inactive
same,Potency,[9],inactive
same,Potency,[10],inactive
same,Potency,[11],inactive
same,Potency,[12],inactive
O=S(O)O,"activity change, negative = cytotoxicity",[1],-3.41% [at 19 µM]
same,"activity, negative = inhibition",[2],-9.95% [at 19 µM]
same,activation,[3],-1.32% [at 19 µM]
same,"viability change, negative = cytotoxic",[4],-6.77% [at 19 µM]
same,activation,[5],2.79% [at 19 µM]
same,"activity change, negative = cytotoxicity",[13],0.552% [at 15.8 µM]
same,activation,[7],-0.609% [at 15.8 µM]
same,"activity change, negative = cytotoxicity",[8],3.26% [at 31.6 µM]
same,"activity change, negative = cytotoxicity",[9],3.99% [at 15.8 µM]
same,"activity change, negative = cytotoxic",[14],13.4% [at 15.8 µM]
same,cytotoxicity,[10],-3.65% [at 15.8 µM]
same,"activity change, negative = cytotoxic",[15],-0.0421% [at 15.8 µM]
same,"activity change, negative = cytotoxicity",[16],5.35% [at 15.8 µM]
same,"viability change, negative = cytotoxic",[12],3.13% [at 15.8 µM]
OCCCc1cccnc1,Potency,[1],inactive
same,Potency,[2],inactive
same,Potency,[3],inactive
same,Potency,[4],inactive
same,Potency,[5],inactive
same,Potency,[13],inactive
same,Potency,[6],inactive
same,outcome,[7],inactive
same,Potency,[8],inactive
same,Potency,[9],inactive
same,Potency,[14],inactive
same,Potency,[10],inactive
same,Potency,[11],inactive
same,Potency,[12],inactive
CC(C)(C)c1cc(CCC(=O)NCCCCCCNC(=O)CCc2cc(C(C)(C)C)c(O)c(C(C)(C)C)c2)cc(C(C)(C)C)c1O,Potency,[1],inactive
same,Potency,[2],1.93 µM (active)
same,Potency,[3],inactive
same,Potency,[4],inactive
same,Potency,[5],inactive
same,Potency,[13],inactive
same,Potency,[6],inactive
same,outcome,[7],inactive
same,Potency,[8],inactive
same,Potency,[10],inactive
same,Potency,[15],inactive
same,Potency,[11],inactive
COCC(=O)O[C@]1(CCN(C)CCCc2nc3ccccc3[nH]2)CCc2cc(F)ccc2[C@@H]1C(C)C,Potency,[1],29.8 µM (active)
same,Potency,[2],29.8 µM (active)
same,Potency,[3],inactive
same,Potency,[4],29.8 µM (active)
same,Potency,[5],inactive
same,Potency,[13],16.9 µM (active)
same,Potency,[9],13.4 µM (active)
same,Potency,[14],6.74 µM (active)
same,Potency,[10],inactive
same,Potency,[15],10.7 µM (active)
same,Potency,[11],19 µM (active)
same,Potency,[16],5.35 µM (active)
same,Potency,[12],21.3 µM (active)
c1ccc2c(c1)CCC2,Potency,[1],inactive
same,Potency,[2],inactive
same,Potency,[3],inactive
same,Potency,[4],inactive
same,Potency,[5],inactive
same,Potency,[13],inactive
same,Potency,[6],inactive
same,outcome,[7],inactive
same,Potency,[9],inactive
same,Potency,[14],inactive
same,Potency,[10],inactive
same,Potency,[15],inactive
same,Potency,[16],inactive
same,Potency,[12],inactive
Brc1ccccn1,Potency,[1],inactive
same,Potency,[2],inactive
same,Potency,[3],inactive
same,Potency,[4],inactive
same,Potency,[5],inactive
same,Potency,[13],inactive
same,Potency,[6],inactive
same,outcome,[7],inactive
same,Potency,[8],inactive
same,Potency,[9],inactive
same,Potency,[14],inactive
same,Potency,[15],inactive
same,Potency,[11],inactive
same,Potency,[16],inactive
same,Potency,[12],inactive
C=C(C)C(=O)OCCC[Si](Cl)(Cl)Cl,Potency,[1],inactive
same,Potency,[2],inactive
same,Potency,[3],inactive
same,Potency,[4],inactive
same,Potency,[5],inactive
same,Potency,[13],inactive
same,Potency,[6],inactive
same,outcome,[7],inactive
same,Potency,[8],inactive
same,Potency,[9],inactive
same,Potency,[14],inactive
same,Potency,[10],inactive
same,Potency,[11],inactive
same,Potency,[16],inactive
same,Potency,[12],inactive
CC(=O)O[C@@H]1C[C@@H]2CC[C@@]1(C)C2(C)C,Potency,[1],inactive
same,Potency,[2],inactive
same,Potency,[3],inactive
same,Potency,[4],inactive
same,Potency,[5],inactive
same,Potency,[6],inactive
same,outcome,[7],inactive
same,Potency,[8],inactive
same,Potency,[9],inactive
same,Potency,[14],inactive
same,Potency,[10],inactive
same,Potency,[15],inactive
same,Potency,[16],inactive
same,Potency,[12],inactive
CC1CNCC(C)O1 (stereo unspecified),Potency,[1],inactive
same,Potency,[2],inactive
same,Potency,[3],inactive
same,Potency,[4],inactive
same,Potency,[5],inactive
same,Potency,[13],inactive
same,outcome,[7],inactive
same,Potency,[8],inactive
same,Potency,[9],inactive
same,Potency,[14],inactive
same,Potency,[10],inactive
same,Potency,[15],inactive
same,Potency,[16],inactive
same,Potency,[12],inactive
CCCCCCS,Potency,[1],inactive
same,Potency,[2],inactive
same,Potency,[3],inactive
same,Potency,[4],inactive
same,Potency,[5],inactive
same,Potency,[13],inactive
same,outcome,[7],inactive
same,Potency,[8],inactive
same,Potency,[9],inactive
same,Potency,[14],inactive
same,Potency,[15],inactive
same,Potency,[11],inactive
same,Potency,[16],inactive
same,Potency,[12],inactive
CCCCCCCCCCCCCCNCCO,Potency,[1],inactive
same,Potency,[2],inactive
same,Potency,[3],8.41 µM (active)
same,Potency,[4],inactive
same,Potency,[5],inactive
same,Potency,[13],inactive
same,Potency,[6],43.8 µM (active)
same,outcome,[7],inactive
same,Potency,[8],55.2 µM (active)
same,Potency,[9],13.4 µM (active)
same,Potency,[14],13.4 µM (active)
same,Potency,[10],inactive
same,Potency,[15],10.7 µM (active)
same,Potency,[11],19 µM (active)
same,Potency,[16],21.3 µM (active)
C[Si](C)O[Si](C)C,Potency,[1],inactive
same,Potency,[2],inactive
same,Potency,[3],inactive
same,Potency,[4],inactive
same,Potency,[5],inactive
same,Potency,[13],inactive
same,Potency,[6],inactive
same,outcome,[7],inactive
same,Potency,[8],inactive
same,Potency,[9],inactive
same,Potency,[10],inactive
same,Potency,[15],inactive
same,Potency,[16],inactive
same,Potency,[12],inactive
Cn1cnc2ncnc(N)c21,Potency,[1],inactive
same,Potency,[2],inactive
same,Potency,[3],inactive
same,Potency,[4],inactive
same,Potency,[5],inactive
same,Potency,[13],inactive
same,Potency,[6],inactive
same,outcome,[7],inactive
same,Potency,[9],inactive
same,Potency,[14],inactive
same,Potency,[10],inactive
same,Potency,[15],inactive
same,Potency,[16],inactive
same,Potency,[12],inactive
CCOCN(C(=O)CS(=O)(=O)O)c1c(C)cccc1CC,Potency,[1],inactive
same,Potency,[2],inactive
same,Potency,[3],inactive
same,Potency,[4],inactive
same,Potency,[5],inactive
same,Potency,[13],inactive
same,outcome,[7],inactive
same,Potency,[9],inactive
same,Potency,[14],inactive
same,Potency,[10],inactive
same,Potency,[11],inactive
same,Potency,[16],inactive
same,Potency,[12],inactive
O=C1OC(=O)c2ccc3c4c(ccc1c24)C(=O)OC3=O,Potency,[1],inactive
same,Potency,[2],inactive
same,Potency,[3],inactive
same,Potency,[4],inactive
same,Potency,[5],inactive
same,Potency,[13],inactive
same,outcome,[7],inactive
same,Potency,[8],inactive
same,Potency,[9],inactive
same,Potency,[14],inactive
same,Potency,[10],inactive
same,Potency,[15],inactive
same,Potency,[11],inactive
same,Potency,[12],inactive
CCCC(C)CCC(C)=O (stereo unspecified),Potency,[1],inactive
same,Potency,[2],inactive
same,Potency,[3],inactive
same,Potency,[4],inactive
same,Potency,[5],inactive
same,Potency,[13],inactive
same,Potency,[6],inactive
same,outcome,[7],inactive
same,Potency,[8],inactive
same,Potency,[9],inactive
same,Potency,[14],inactive
same,Potency,[10],inactive
same,Potency,[15],inactive
same,Potency,[11],inactive
same,Potency,[16],inactive
